Results: PubChem BioAssay (NCATS)
Unmarked numbers belong to inactive results. Inconclusive results are not listed. Entries that show only a call come without a potency. Activity calls are given as the source filed them. Calls follow the shape of the dose curve; as a rule, active = well fitted curve in the direction sought with a large enough effect; inconclusive = small, poorly fitted or top-dose-only effect, or another doubt; inactive = no such curve, though single readings can be large; an effect the other way counts as inactive or inconclusive.

What was measured:
[1] = molecular target: Ubiquitin carboxyl-terminal hydrolase 1 (Homo sapiens) (UniProt O94782); assay: Inhibitors of USP1/UAF1: Pilot qHTS (AID 504865); also: nearly all actives have a fitted effect of over 35% in size; also: potency is read from the fitted curve at half-maximal effect;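 as to activity change, negative = inhibition: rhodamine fluorescence freed from ubiquitin-rhodamine substrate followed over time; top concentration of the series differs between compounds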
In short: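 Enzyme-free wells gave the negative control, while test wells held 1nM USP1/UAF1 preincubated with compound for 15 min at room temperature. Ub-Rho at 150nM final started the reaction, and fluorescence at 480/540 nm was recorded kinetically.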

[2] = tested on: DFO2036; assay: qHTS profiling for inhibitors of Plasmodium falciparum proliferation (AID 504749); also: nearly all actives have a fitted effect of over 60% in size; also: potency is read from the fitted curve at half-maximal effect; conditions: P. falciparum in erythrocytes, SYBR Green DNA, 72 h; series mostly up to 28.7 µM
In short: (§1)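 Parasite proliferation within erythrocytes, 72 h exposure. Endpoint: SYBR Green I fluorescence after overnight lysis at room temperature. Controls: 0.29 uM artemisinin, DMSO.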

[3] = tested on: DIV14; assay: as above; conditions: P. falciparum in erythrocytes, SYBR Green DNA, 72 h; series mostly up to 28.7 µM
In short: as §1

[4] = tested on: ICS; assay: as above; conditions: P. falciparum in erythrocytes, SYBR Green DNA, 72 h; series mostly up to 28.7 µM
In short: as §1

[5] = tested on: W2; assay: as above; conditions: P. falciparum in erythrocytes, SYBR Green DNA, 72 h; series mostly up to 28.7 µM
In short: as §1

[6] = S16 Schwann cell PMP22 intronic element firefly luciferase assay (AID 624032); also: nearly all actives have a fitted effect of over 30% in size; also: potency is read from the fitted curve at half-maximal effect
In short: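 Rat S16 Schwann cells stably carrying a PMP22 intronic element-driven Fluc reporter were seeded overnight, then exposed to compounds for 24 h at 37 °C. Luminescence was normalized to PTC124 (positive control) and DMSO (0% activity).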

[7] = molecular target: Cytochrome P450 3A4 (Homo sapiens) (UniProt P08684); assay: qHTS Assay for Activators of Cytochrome P450 3A4 (AID 885); also: nearly all actives have a fitted effect of over 65% in size
In short: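 Signal was normalized against complete inhibition by 57 uM ketoconazole. The reaction used 20nM CYP3A4 with 25uM Luciferin-PPXE, 10-min compound preincubation and a 60-min NADPH-supported step at RT.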

[8] = Confirmation and Secondary Assay for Modulators of Hemoglobin Beta Chain Splicing at IVS2 654 locus (AID 910);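 also: per-well total GFP intensity by laser scanning cytometry after 2-day treatment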
In short: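 HeLa cells stably carrying EGFP interrupted by mutant beta-globin IVS2-654 intron (CMV-driven) were treated with compound for 2 days at 37C; corrected splicing was scored as total peak GFP intensity per well (488 nm excitation, 500-520 nm emission).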

[9] = Confirmation and Secondary Assay for Modulators of Hemoglobin Beta Chain Splicing at IVS2 705 locus (AID 930);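 also: HeLa cells stably expressing the EGFP-705 splicing reporter; GFP fluorescence per well restored by corrected splicing of the IVS2-705 intron in EGFP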
In short: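 Assay measures total GFP intensity per well in HeLa EGFP-705 cells after 2 days with compound; mis-splicing normally truncates EGFP, so fluorescence indicates corrected splicing.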

[10] = qHTS for Inhibitors of Plasmodium falciparum (DD2) proliferation (AID 504314); also: potency is read from the fitted curve at half-maximal effect
In short: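 Infected RBCs, 0.3% parasitemia, 2.5% Hct; compound 72 h, 37C/5% CO2; lyse + SYBR Green I, RT overnight, dark; read ex485/em535; normalize to DMSO and artemisinin 0.29 uM.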

Ubiquitin carboxyl-terminal hydrolase 1 (Homo sapiens), sequence (O94782 whole entry, looked up): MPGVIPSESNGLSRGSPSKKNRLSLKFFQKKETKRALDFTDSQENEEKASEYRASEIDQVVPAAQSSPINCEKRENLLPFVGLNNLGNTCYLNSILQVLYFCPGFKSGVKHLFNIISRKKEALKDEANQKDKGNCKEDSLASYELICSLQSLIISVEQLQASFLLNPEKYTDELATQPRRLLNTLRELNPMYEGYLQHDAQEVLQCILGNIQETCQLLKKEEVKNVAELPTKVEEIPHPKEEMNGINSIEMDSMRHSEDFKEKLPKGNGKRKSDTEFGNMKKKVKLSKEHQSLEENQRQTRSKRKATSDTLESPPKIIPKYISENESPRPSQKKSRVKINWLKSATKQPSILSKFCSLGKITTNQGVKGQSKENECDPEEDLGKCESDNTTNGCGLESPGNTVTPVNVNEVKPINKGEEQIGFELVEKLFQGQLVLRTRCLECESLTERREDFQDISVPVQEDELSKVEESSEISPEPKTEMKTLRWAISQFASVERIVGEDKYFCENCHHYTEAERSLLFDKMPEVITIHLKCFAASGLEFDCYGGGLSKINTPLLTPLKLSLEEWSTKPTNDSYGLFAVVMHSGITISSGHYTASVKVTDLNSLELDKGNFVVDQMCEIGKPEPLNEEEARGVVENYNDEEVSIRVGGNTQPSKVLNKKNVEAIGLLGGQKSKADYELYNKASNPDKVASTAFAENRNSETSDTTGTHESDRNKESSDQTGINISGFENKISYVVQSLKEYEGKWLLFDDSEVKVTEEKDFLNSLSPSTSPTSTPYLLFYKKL
Cytochrome P450 3A4 (Homo sapiens), sequence (P08684 whole entry, looked up): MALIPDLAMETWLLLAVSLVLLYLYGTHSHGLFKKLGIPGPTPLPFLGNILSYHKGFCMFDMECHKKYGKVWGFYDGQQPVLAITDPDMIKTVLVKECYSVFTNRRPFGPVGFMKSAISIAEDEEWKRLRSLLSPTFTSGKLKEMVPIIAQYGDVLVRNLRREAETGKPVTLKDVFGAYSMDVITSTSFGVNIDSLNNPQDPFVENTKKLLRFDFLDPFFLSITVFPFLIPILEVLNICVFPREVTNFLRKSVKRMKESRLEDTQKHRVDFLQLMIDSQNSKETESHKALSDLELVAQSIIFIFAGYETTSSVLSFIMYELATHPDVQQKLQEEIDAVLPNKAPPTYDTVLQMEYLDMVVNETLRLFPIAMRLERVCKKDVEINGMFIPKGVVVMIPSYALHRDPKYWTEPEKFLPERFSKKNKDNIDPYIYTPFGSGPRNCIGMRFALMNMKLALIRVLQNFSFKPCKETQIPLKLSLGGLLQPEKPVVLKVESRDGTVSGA

Compound: CNC1=CN(O)C(c2ccccc2)=c2cc(Cl)ccc2=N1
- Potency [1]: inactive
- Potency [2]: 3.16 µM (active)
- Potency [3]: 1.51 µM (active)
- Potency [4]: 3.98 µM (active)
- Potency [5]: 1.2 µM (active)

Compound: CC1(C)SC2[C@@H](N=CN3CCCCCC3)C(=O)N2[C@H]1C(=O)O (stereo partly drawn)
- Potency [6]: inactive
- Potency [2]: inactive

Compound: CC(C)(C)NC[C@H](O)CSc1nc(-c2ccc(C(N)=O)s2)cs1
- Potency [1]: inactive
- Potency [6]: inactive
- Potency [5]: inactive

Compound: CC(C)C(=O)OCC(=O)[C@@]12OC(C3CCCCC3)O[C@@H]1CC1C3CCC4=CC(=O)C=C[C@]4(C)C3[C@@H](O)C[C@@]12C (stereo partly drawn)
- Potency [3]: 1.51 µM (active)
- Potency [4]: 0.794 µM (active)
- Potency [5]: 0.239 µM (active)

Compound: C=C1/C(=C\C=C2/CCC[C@]3(C)[C@@H]([C@H](C)/C=C/[C@@H](O)C4CC4)CC[C@@H]23)C[C@@H](O)C[C@@H]1O
- Potency [6]: 10.2 µM (active)
- Potency [2]: inactive
- Potency [3]: inactive

Compound: C/C=C1/NN(CCCN2CCN(c3cccc(Cl)c3)CC2)C(=O)N1CCOc1ccccc1
- Potency [2]: inactive
- Potency [5]: 5.36 µM (active)

Compound: COc1ccc(S(=O)(=O)N2c3ccc(Cl)cc3[C@](O)(c3ccccc3Cl)[C@@H]2C(=O)N2CCC[C@H]2C(N)=O)cc1OC
- Potency [7]: inactive
- Potency [2]: inactive
- Potency [4]: 10 µM (active)

Compound: CC1=C(c2ccc(NN=C(C#N)C#N)cc2)NNC(=O)C1
- Potency [6]: inactive
- Potency [2]: inactive
- Potency [3]: inactive
- Potency [4]: inactive
- Potency [5]: inactive

Compound: CC(CN1CC(=O)NC(=O)C1)N1CC(=O)NC(=O)C1 (stereo not drawn)
- Potency [1]: inactive
- Potency [6]: 18.1 µM (active)
- Potency [2]: inactive
- Potency [3]: inactive
- Potency [4]: inactive
- Potency [5]: inactive

Compound: C=C[C@@]1(C)C[C@H](OC(=O)CSC(C)(C)CNC(=O)[C@@H](N)C(C)C)[C@@]2(C)C(C)CC[C@@]3(CCC(=O)[C@@H]32)[C@H](C)[C@H]1O (stereo partly drawn)
- Potency [1]: inactive
- Potency [6]: 0.361 µM (active)
- Potency [2]: 0.631 µM (active)
- Potency [3]: 6.01 µM (active)
- Potency [4]: 2.82 µM (active)
- Potency [5]: 0.269 µM (active)

Compound: N#C/C(=C1/SCC(c2ccccc2Cl)S1)n1ccnc1 (stereo not drawn)
- Potency [1]: inactive
- Potency [6]: 11.4 µM (active)
- Potency [2]: inactive
- Potency [5]: inactive

Compound: NC(CSSCC(N)C(=O)O)C(=O)O (stereo not drawn)
- Potency [1]: inactive
- Potency [6]: inactive
- Potency [2]: inactive
- Potency [3]: inactive
- Potency [4]: inactive
- Potency [5]: inactive

Compound: Nc1nc(/C(=C/CC(=O)O)C(=O)NC2C(=O)N3C(C(=O)O)=CCSC23)cs1 (stereo not drawn)
- Potency [7]: inactive
- Potency [8]: inactive
- Potency [9]: inactive
- Potency [6]: inactive
- Potency [2]: inactive
- Potency [3]: inactive
- Potency [4]: inactive
- Potency [5]: inactive

Compound: Cn1cc(C(=O)[C@@H]2CCc3[nH]cnc3C2)c2ccccc21
- Potency [1]: inactive
- Potency [6]: inactive
- Potency [2]: inactive
- Potency [3]: inactive
- Potency [4]: inactive
- Potency [5]: inactive

Compound: C[C@]12CC[C@@H]3c4ccc(O)cc4CC[C@H]3[C@@H]1CCC2OC(=O)CCC1CCCC1 (stereo partly drawn)
- Potency [2]: inactive
- Potency [3]: inactive
- Potency [4]: 12.6 µM (active)

Compound: C=C1NC(=O)c2cc(CN(C)c3ccc(C(=O)N[C@@H](CCC(=O)O)C(=O)O)s3)ccc2N1
- Potency [1]: inactive
- Potency [6]: 0.0057 µM (active)
- Potency [2]: inactive
- Potency [5]: 13.5 µM (active)

Compound: C[C@@H](O)[C@@H]1C(=O)N2C(C(=O)O)=C([C@H]3CCCO3)S[C@H]12
- Potency [1]: inactive
- Potency [6]: inactive
- Potency [3]: inactive
- Potency [4]: inactive
- Potency [5]: inactive

Compound: CC1OC(OC2C(O)CC(OC3C(O)CC(OC4CCC5(C)C(CCC6C5CCC5(C)C(C7=CC(=O)OC7)CCC65O)C4)OC3C)OC2C)CC(O)C1O (stereo not drawn)
- Potency [1]: inactive
- Potency [2]: inactive

Compound: CCC(C)C(N)C(=O)O (stereo not drawn)
- Potency [1]: inactive
- Potency [6]: inactive
- Potency [2]: inactive
- Potency [3]: inactive

Compound: OCC(O)C(O)C(O)C(O)CO (stereo not drawn)
- Potency [6]: inactive
- Potency [2]: inactive
- Potency [3]: inactive
- Potency [4]: inactive
- Potency [5]: inactive

Compound: CCC1OC(=O)C[C@@H](O)[C@H](C)[C@@H](OC2OC(C)CC(N(C)C)C2O)[C@@H](CC=O)C[C@@H](C)C(=O)/C=C/[C@]2(C)OC2C1C (stereo partly drawn)
- Potency [1]: inactive
- Potency [4]: 4.47 µM (active)
- Potency [5]: 1.2 µM (active)

Compound: O=C(O)c1ccccc1-c1c2ccc(=O)cc-2oc2cc(O)ccc12
- activity change, negative = inhibition [1]: -94.3% [at 11.4 µM]
- Potency [6]: inactive

Compound: NC(C(=O)O)C(O)c1ccc(O)c(O)c1 (stereo not drawn)
- Potency [1]: 22.4 µM (active)
- Potency [6]: inactive
- Potency [4]: 11.2 µM (active)

Compound: Cc1cnc(NC(=O)C2C(=O)c3ccccc3S(=O)(=O)N2C)s1 (stereo not drawn)
- Potency [6]: inactive
- Potency [2]: inactive
- Potency [3]: inactive
- Potency [4]: inactive
- Potency [5]: inactive

Compound: CC1=C(/C=C/C(C)=C\C=C\C(C)=C\C=C\C=C(C)\C=C\C=C(C)\C=C\C2=C(C)C[C@@H](O)CC2(C)C)C(C)(C)C[C@H](O)C1
- Potency [3]: 12 µM (active)
- Potency [4]: 1.12 µM (active)
- Potency [5]: 8.49 µM (active)

Compound: COc1ccc(-c2nc3c(c4c2C[C@H](c2ccccc2)OC4)CN(C(=O)C2CCCCC2)CC3)c(C)c1
- Potency [10]: inactive

Compound: C[C@@H]1CC[C@H]2C(=O)N(Cc3ccc(Cl)cc3)C[C@H](O)CN2[C@@H]1c1ccc(Br)cc1
- Potency [10]: 1.69 µM (active)
